# Only some compounds are listed: those with a hit (about 8.7% of all), similar ones and a draw of the others.
# ALOX12 inh – blocks human arachidonate 12S-lipoxygenase; P18054; purified 12hLO, xylenol orange hydroperoxide absorbance; Potency, µM (doses to about 108 µM), without a hit: at the highest dose activity change, negative = inhibition, hits mostly inhibitors; actives 1.1% (n = 580,000); AID 1671190; note: % is set by controls: 0 for no effect and ±100 for the full control effect
#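 Purified human 12hLO at 150 nM in 25 mM Hepes, 0.01% Triton X-100, pH 7.0, preincubated 15 min at room temperature with compound. Reaction started with 40 uM arachidonic acid, 30 min at room temperature. Hydroperoxide measured by Fe-xylenol orange, 573/405 nm absorbance ratio.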
# JMJD2A Tudor inh – inhibitors of human JMJD2A Tudor domain; AlphaScreen JMJD2A-Tudor / H3K4me3 peptide binding; Potency, µM (titrated, usually from 114 µM), for the others: at the top dose activity change, negative = inhibition, most hits filed as inhibitors; actives 4.4% (n = 390,000); AID 504339; note: % is set by controls: 0 for no effect and ±100 for the full control effect; nearly all actives have a fitted effect of over 50% in size
# G9a inh – G9a (human) methyltransferase inhibition. Q96KQ7. G9a H3K9 monomethylation, AlphaScreen, 2 h. Potency, µM (titrated, usually from 102 µM), for inactives: top-dose activity, negative = inhibition, hits mostly inhibitors. actives 8.8% (n = 350,000); note: % is set by controls: 0 for no effect and ±100 for the full control effect; nearly all actives have a fitted effect of over 75% in size
# Target sequence (Q96KQ7 913-1193 limits assumed): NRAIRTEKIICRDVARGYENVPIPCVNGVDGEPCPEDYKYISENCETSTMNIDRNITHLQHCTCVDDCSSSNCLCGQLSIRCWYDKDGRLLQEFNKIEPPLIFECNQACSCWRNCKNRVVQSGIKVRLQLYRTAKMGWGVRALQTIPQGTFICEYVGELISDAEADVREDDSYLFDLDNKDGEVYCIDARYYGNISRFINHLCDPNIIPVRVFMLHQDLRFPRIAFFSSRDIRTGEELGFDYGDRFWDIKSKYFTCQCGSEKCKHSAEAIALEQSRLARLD
#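 Enzyme 20 nM + cpd, 15 min RT; add b-H3K9 pep 500 nM / SAM 20 uM; 2 h RT; anti-H3K9me1 Ab 0.5 ug/mL + SA donor / anti-rabbit acceptor beads 20 ug/mL each, 10 min; AlphaScreen read.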
# Sfp inh – blocks B. subtilis Sfp PPTase activity. Biochemical Sfp PPTase activity, qHTS. AID 1490. actives 3.5% (n = 310,000). Potency, µM, for the others: largest response in the series, negative = inhibition, actives largely listed as inhibitors;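 note: the enzyme is Sfp with the accession as filed and its product quenches rhodamine fluorescence; 0% = enzyme reaction without inhibitor and -100% = no enzyme wells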
#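 Reaction rates are the 30-min fluorescence difference (ex 525, em 598 nm) in wells containing 15 nM Sfp, 5 uM rhodamine-CoA and 12.5 uM BHQ-2-YbbR at pH 7.6 with 10 mM MgCl2.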
# BAZ2B inh – blocks human BAZ2B | Q9UIF8 | AlphaScreen BAZ2B-H3K14Ac peptide displacement | Potency, µM (titrated, usually from 114 µM), for inactives: at the highest dose activity change, negative = inhibition, usual class: inhibitors | actives 4.4% (n = 360,000); note: % is set by controls: 0 for no effect and ±100 for the full control effect; nearly all actives have a fitted effect of over 60% in size
#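 Compounds, titrated to a top concentration of 110 uM, were incubated 30 min at room temperature with preformed BAZ2B/acetyl-K14 H3 peptide complex (50 nM each). Proximity signal was measured by AlphaScreen after 20 min with beads.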
# HP1b binding inh – HP1-beta chromodomain-methylated histone interaction inhibition | P83916 | AlphaScreen HP1-beta / biotin-H3K9me3 peptide binding | Potency, µM (top dose mostly 114 µM), inactives show top-dose activity change, negative = inhibition, actives largely listed as inhibitors | actives 0.56% (n = 390,000) | AID 540317; note: nearly all actives have a fitted effect of over 70% in size
# Target sequence (P83916 whole entry, looked up): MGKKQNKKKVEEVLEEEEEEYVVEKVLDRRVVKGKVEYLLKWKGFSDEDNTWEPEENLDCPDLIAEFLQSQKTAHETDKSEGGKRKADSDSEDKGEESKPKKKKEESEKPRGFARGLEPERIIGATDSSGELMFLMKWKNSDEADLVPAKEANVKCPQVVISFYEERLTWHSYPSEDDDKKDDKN
#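 Compound inhibition of the preformed complex between 50 nM HP1-beta and 50 nM biotinylated H3K9me3 peptide was read by AlphaScreen. Buffer was PBS pH 7.4 with 0.01% Tween-20. Incubations ran 30 min at room temperature, with 10 ug/mL donor/acceptor beads.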
# * hit, by the source's call; ? = inconclusive; . = not tested or not shown; ! = a repeat was not active; [ ] = dose if it differs, or a comment. Calls come from the whole dose curve; as a rule, active = well fitted curve in the direction sought with a large enough effect; inconclusive = small, poorly fitted or top-dose-only effect, or another doubt; inactive = no such curve, though single readings can be large; an effect the other way counts as inactive or inconclusive. Potency is the fitted concentration of half-maximal effect.
SMILES,ALOX12 inh,JMJD2A Tudor inh,G9a inh,Sfp inh,BAZ2B inh,HP1b binding inh
Oc1ccc(N=Cc2ccc(O)c(O)c2)cc1,.,56µM*,1.3µM*,45µM*,45µM*,?
CCc1ccc(N2Cc3ccccc3C2)cc1,-16%,-32%,10µM*,?,?,27%
COC(=O)CCOc1ccc(S(=O)(=O)Nc2ccc(C)cc2F)cc1,-2%,.,.,.,.,.
O=C1/C(=C/c2ccccc2)SC(=S)N1CC(=O)N1CCCCC1c1cccnc1 (stereo unspecified),-17%,35µM*,40µM*,-15%,32µM*,-15%
O=C(CN1C(=O)NC2(CCCCC2)C1=O)Nc1ccc(N2CCCCC2)cc1,-7%,-34%,.,.,.,-23%
O=C(NCCC(=O)N1CCCC1)C1CCCCC1,5%,.,.,.,.,.
O[C@H]1CC[C@@H](Cc2cc(-c3ccc(F)cc3)on2)O[C@@H]1CNCc1cccnc1,23%[176 µM],.,.,.,.,.
CCN1CCN(C(c2ccc(SC)cc2)c2c(O)cc(C)n(Cc3ccco3)c2=O)CC1 (stereo unspecified),?,79µM*,?,.,-13%,-13%[57 µM]
Cn1nc(C(F)(F)F)c(-c2ccc(Br)cc2)c1NC(=O)c1nccnc1C(=O)O,330%,-18%,?,-5%,-24%,58%
COc1ccc(CCNc2oc(COc3ccc(Cl)cc3)nc2C#N)cc1OC,-9%,?,?,.,20µM*,-21%
CC(=O)C1=C(C)OC(N)=C(C#N)C1c1cccc([N+](=O)[O-])c1 (stereo unspecified),-18%,-14%[11.4 µM],45µM*,7%,-34%,7%
O=C(NCc1ccccn1)c1cc(C(F)(F)F)cc(C(F)(F)F)c1,-13%,.,.,.,.,.
COc1ccc(-c2c(C)oc3cc(OC(=O)c4ccccc4)ccc3c2=O)cc1,6%,.,.,.,.,.
CCc1nc2c(OCC(=O)c3ccc(Cl)cc3Cl)cccn2c1N(C=O)Cc1ccccc1,14µM*,.,.,.,.,.
CCNc1nc(N2CCOCC2)nc(N(c2ccccc2)c2ccccc2)n1,29%,-24%,?,1%,3%,37%
OCc1ccccc1-c1nc(NCc2ccccc2)nc2ccsc12,14µM*,.,.,.,.,.
Cc1cc(CNC(=O)[C@H](C)[C@@H]2C[C@@]2(C)[C@@H](NC(=O)OCc2ccccc2)c2ccccc2)nn1C,-6%,-21%,56µM*,-15%,-10%,25%
COCc1ccc(C(=O)N2CCCC(CCc3cccc(OC)c3)C2)o1 (stereo unspecified),50%,.,.,.,.,.
Cc1ccc(Sc2ccc(CO)cc2[N+](=O)[O-])cc1,?,?,-47%,-10%,?,-22%
C=CCN1CC2(CCC1=O)CCN(Cc1cccc(C#N)c1)CC2,4%,.,.,.,.,.
COc1cc(NC(=O)CN2CCN(CC(=O)Nc3ccccc3OC)CC2)cc(OC)c1,6%,-18%,45µM*,11%,-1%,33%
COc1ccc2c(c1)C=C(C(=O)OCc1cccnc1)CO2,-7%,35µM*,-33%,-22%,-28%,-1%
Cc1csc(NC(=O)C2CC(=O)N(c3n[nH]c4cccc(F)c34)C2)n1 (stereo unspecified),-11%,.,.,.,.,.
O=C(Nc1nc2ccccc2[nH]1)C1CCN(C(=O)c2ccc(F)cc2)CC1,6%,?,40µM*,.,4%,12%
CN1C[C@@H]2CCCN3CCC[C@@H]([C@H]23)[C@H]1CCCC(=O)NCCN1CCCC1,123%,.,.,.,.,.
SMILES,ALOX12 inh,JMJD2A Tudor inh,G9a inh,Sfp inh,BAZ2B inh,HP1b binding inh
CCOc1cc(/C=C/C(=O)OCc2cccc(C)c2)cc(Cl)c1OC,1%,.,.,.,.,.
CCCc1ccc(OCC(=O)Nc2scc(-c3cccs3)c2C(=O)OC)cc1,?,-3%,?,.,7%,1%
CC(C)n1c(=S)[nH]c2ccccc2c1=O,?,-7%,-28%[12.7 µM],-12%,20%,-11%
Cc1oc2cc(OCC(=O)O)ccc2c(=O)c1Oc1ccccc1Br,32µM*,.,.,.,.,.
CN(C)CCCOc1ccc2c(c1)Sc1ccccc1CC2=O,-8%,-19%,-27%[59 µM],22µM*,13%,16%
CN(C)CCNC(=O)c1ccc2c(=O)n(Cc3ccc(Cl)cc3)c(=S)[nH]c2c1,?,-30%,?,?,?,-10%
Cc1ccc(-c2cc(-c3ccc(C)c(C)c3)[nH]n2)cc1C,25%,.,.,.,.,.
Cc1sc2c3ccsc3ccc2[n+]1C,16µM*,25µM*,?,3.5µM*,100µM*,-20%
CCC(NC(=O)Nc1ccc(OC)c(OC)c1)c1c(-n2cccc2)sc2c1CCN(C)C2 (stereo unspecified),?,?,?,.,50µM*,?
CCOC(=O)c1cc(Cl)c(C(=O)OCC)cc1Cl,5%,.,.,.,.,.
O=C1CCCC/C1=C/Nc1ccc(C(=O)O)cc1,-21%,-8%,?,2%,4%,19%
CC(C)(C)c1nnc(NC(=O)CS(=O)(=O)Cc2ccccc2)s1,40µM*!,-4%,-39%,20%,-38%,2%
CCOC(=O)c1c(NC(C)=O)sc2c(O)c(CN3CCN(CC)CC3)ccc12,?,?,25µM*,5%,?,-6%
O=C(O)CSc1c2c(nc3cc(C(=O)Nc4ccc(F)c(Cl)c4)ccc13)CCCC2,0%,-32%,.,-13%,50µM*,4%[57 µM]
Cc1cnc(C(=O)N2CCc3c([nH]c4ccccc34)C2c2ccc(F)cc2)cn1 (stereo unspecified),-11%,?,.,-1%,28µM*,-7%
CC(C)(C)c1ccc(C(=O)NC(=S)NNC(=O)COc2ccccc2)cc1,32µM*,?,25µM*,-19%,?,-18%
Cc1ccccc1NC(=O)C(Cl)=C(Cl)Cl,1%,1%,25%[59 µM],2%,2%,38%
CC(C)c1ccc(NC(=O)[C@H](NC(=O)[C@@H]2Cc3ccccc3CN2)c2ccccc2)cc1,5%,-18%,45µM*,-15%,-28%,48%
CN(C)c1ccc(Nc2ncnc3sc4c(c23)CCCC4)cc1,0%,25µM*,?,.,32µM*,22µM*
O=c1c(S(=O)(=O)c2ccc(F)c(Cl)c2)c[nH]c2ccc(F)cc12,4%,.,.,.,.,.
Cc1ccc(C2SCC(=O)N2Cc2cn3ccsc3n2)o1 (stereo unspecified),0%,-8%,?,56µM*,11%,38%
CCSc1nnc(NC(=O)C2Cc3ccccc3CN2C(=O)c2ccco2)s1 (stereo unspecified),-14%,79µM*,?,40µM*,?,26%
